# In article PMC5540273 (PLoS ONE, 2017):
# Tested on: ACVR2A
# Conditions: concentration: 1 μM, replicates: in singlicate; n = 1
# 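Further: KINOMEscan kinase panel screen.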
row,Structure (SMILES),%Inh
1,O=C1NC(=O)C(c2ccccc2Cl)=C1Nc1cccc(Cl)c1 [SB-342409],0%
2,COc1ccc(C2=C(Nc3cccc(O)c3)C(=O)NC2=O)cc1 [SB-390766],0%
3,CN(C)CCNS(=O)(=O)c1ccc(-c2ccnc3[nH]ccc23)cc1 [GSK977620],0%
4,CC(C)c1nc(-c2cccc(NS(=O)(=O)c3c(F)cccc3F)c2)c(-c2ccnc(Nc3ccc(N4CCOCC4)nc3)n2)s1.Cl [GSK1723980],0%
5,CCn1cnc2c(NCc3ccccc3)ncnc21 [SKF-96418],0%
6,COC(=O)Nc1nc2cc(Oc3ccc(NC(=O)Nc4cccc(SC)c4)cc3)ccc2[nH]1.Cl [GW697999],0%
7,O=C(Nc1n[nH]c2nc(-c3cccc(O)c3)ccc12)C1CC1 [SB-711805],43%
8,CN(c1ccc(F)c(NC(=O)c2cccc(OC(C)(C)C#N)c2Cl)c1)c1ccc2nc(NC(=O)C3CC3)sc2n1,0%
9,Cc1nn2c(=O)cc(N3CCO[C@H](C)C3)nc2n1Cc1cccc(Cl)c1Cl [GSK2373693],14%
10,Cl.O=C(Nc1ccc(Oc2ccc3[nH]c(NC(=O)c4ccco4)nc3c2)cc1)Nc1cc(C(F)(F)F)ccc1F [GW683134],4%
11,N#CC1(c2cccc(C(=O)Nc3cccc(Oc4ccc5nc(NC(=O)C6CC6)sc5n4)c3)c2)CC1,3%
12,COC(=O)Nc1nc2ccc(Oc3ccc(CC(=O)Nc4cc(C(F)(F)F)ccc4F)cc3)cc2[nH]1 [GW680903],0%
13,O=C(Nc1n[nH]c2nc(-c3ccccc3O)ccc12)C1CC1 [SB-711880],0%
14,CNc1nccc(-c2ccc3c(N)n[nH]c3c2)n1 [GSK2206003],8%
15,O=C(Nc1n[nH]c2cc(-c3cccs3)ccc12)C1CC1 [SB-731284],0%
16,CC(C)(C)c1ccc(C(=O)Nc2cn3cc(-n4ccnc4)ccc3n2)cc1,10%
17,Cc1ccc(Nc2ccnc(Nc3ccc(C)c(F)c3)n2)cc1O.Cl [GW582868],53%
18,Fc1cc(Cl)ccc1Nc1ccnc2cc(-c3ccc(CN4CCOCC4)o3)ccc12 [GW560109],22%
19,Nc1cccc(-c2ccc3c(N)n[nH]c3c2)c1 [GSK2193613],0%
20,Nc1ncnc2scc(-c3ccc(NC(=O)Cc4cc(F)ccc4F)cc3)c12.O=C(O)C(F)(F)F [SB-731254-M],24%
21,COc1cccc(-c2nc(-c3ccccc3)[nH]c2-c2ccncc2)c1 [SB-610250],0%
22,Cc1cccc(Nc2nc(NCCN)ncc2C(N)=O)c1 [GSK1292139],0%
23,CN1CCN(Cc2ccc(NC(=O)Nc3ccc(N(C)c4ccnc(Nc5ccc(CS(C)(=O)=O)cc5)n4)cc3)cc2)CC1.Cl [GW827654],0%
24,CN(c1ccc(NC(=O)Nc2cccc(Cl)c2)cc1)c1ccnc(N)n1.Cl [GW830707],0%
